Screening results as filed in PubChem BioAssay.
Shown are actives, neighbours in structure and some others; about 2.7% of the full set was active somewhere.
PP1 counter: PP1-alpha phosphatase inhibitors, primary screen, counter-screen for PP5 inhibitor project, biochemical, fluorescence, OMFP substrate, single point; inhibition, % at 6.7 µM; purified PP1alpha; hit rate 0.9% among 320,000; Serine/threonine-protein phosphatase PP1-alpha catalytic subunit (Homo sapiens), P62136;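 active = inhibition above the mean inhibition of all tested compounds plus 3 SD, computed separately for each screening campaign, cut at about 15% in these data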
PREPL inh: PREPL enzyme inhibitors, primary screen, biochemical, fluorescence polarization | Prolyl endopeptidase-like (Homo sapiens), Q4J6C6 | inhibition, % at 5.96 µM | hit rate 0.68% among 320,000 | recombinant PREPL, fluorescence polarization activity-based probe; in the data active = inhibition above about 43%;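 note: 0% = enzyme with DMSO and 100% = wells lacking enzyme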
PP5 inh: PP5 phosphatase inhibitors, primary screen, biochemical, fluorescence; Serine/threonine-protein phosphatase 5 (Homo sapiens), P53041; purified PP5c, OMFP substrate fluorescence; inhibition, % at 6.7 µM; hit rate 0.18% among 320,000;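 active = inhibition above the campaign's mean inhibition across all tested compounds plus 3 SD, cut at about 9.5% in these data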;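 note: 0% = DMSO only and 100% = 100 µM cantharidin control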
DNA FID counter: compounds displacing fluorescent DNA intercalator, primary screen, artefact control for HCV NS3 helicase inhibitor project, biochemical, FID fluorescence. DNA fluorescent intercalator displacement. inhibition, % at 7.9 µM. hit rate 0.17% among 290,000. AID 1845, 2009; in the data active = inhibition above about 37%;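 note: 0% = vehicle and 100% = reference compound; higher means more ethidium bromide displaced from hairpin DNA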
ANO1 block: TMEM16A chloride channel inhibitors, primary screen, cell-based, HTS | Anoctamin-1 (Mus musculus), Q8BHY3 | HEK293 TMEM16A/YFP iodide influx fluorescence, ionomycin | normalized B-score (activity score, 25-100; higher = stronger inhibition) at 10 µM | hit rate 1.2% among 310,000;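 active = ratio plate-corrected score three or more library SD toward inhibition, starting fluorescence score within five deviations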;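 note: score derived from kinetic fluorescence span divided by baseline fluorescence per well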
Target sequence (Q8BHY3 whole entry, looked up): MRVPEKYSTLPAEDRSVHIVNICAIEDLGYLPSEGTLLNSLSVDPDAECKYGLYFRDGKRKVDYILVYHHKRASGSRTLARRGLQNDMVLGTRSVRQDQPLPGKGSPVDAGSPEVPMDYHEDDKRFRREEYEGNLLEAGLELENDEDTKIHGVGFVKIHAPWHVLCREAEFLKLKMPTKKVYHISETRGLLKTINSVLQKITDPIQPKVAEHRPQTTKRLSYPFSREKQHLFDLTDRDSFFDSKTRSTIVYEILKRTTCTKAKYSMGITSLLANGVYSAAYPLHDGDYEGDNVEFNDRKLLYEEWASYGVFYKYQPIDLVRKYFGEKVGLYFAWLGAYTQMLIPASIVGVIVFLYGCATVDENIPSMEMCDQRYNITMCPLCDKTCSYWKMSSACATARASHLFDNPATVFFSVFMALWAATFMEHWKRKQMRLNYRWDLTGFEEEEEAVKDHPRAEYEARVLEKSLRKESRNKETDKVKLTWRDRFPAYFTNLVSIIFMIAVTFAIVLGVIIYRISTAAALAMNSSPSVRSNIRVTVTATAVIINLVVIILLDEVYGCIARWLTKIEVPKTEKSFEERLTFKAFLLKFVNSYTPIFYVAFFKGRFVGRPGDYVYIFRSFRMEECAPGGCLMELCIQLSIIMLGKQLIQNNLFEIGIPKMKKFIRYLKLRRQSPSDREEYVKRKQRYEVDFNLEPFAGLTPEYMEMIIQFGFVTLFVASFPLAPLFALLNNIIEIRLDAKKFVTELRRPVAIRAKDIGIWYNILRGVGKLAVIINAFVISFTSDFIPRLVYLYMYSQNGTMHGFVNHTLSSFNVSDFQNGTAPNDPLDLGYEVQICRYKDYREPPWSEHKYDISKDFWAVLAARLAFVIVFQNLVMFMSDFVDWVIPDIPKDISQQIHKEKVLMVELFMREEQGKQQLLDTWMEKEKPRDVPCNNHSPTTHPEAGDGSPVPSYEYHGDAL
ANO1 activ: TMEM16A chloride channel activators or potentiators, primary screen, cell-based, HTS; HEK293 TMEM16A/YFP-H148Q/I152L, iodide quench fluorescence; active compounds read low; Anoctamin-1 (Mus musculus), Q8BHY3; hit rate 0.3% among 340,000; B-score at 10 µM; AID 623877, 2012;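 active = fluorescence-ratio B-score plate-corrected deviation score at least 3 library SD below zero, with starting fluorescence score within 5 deviations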;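 note: channel opened by trigger with iodide after compound preincubation; score built on the fluorescence ratio of max minus min over baseline; more negative score means more quench and so TMEM16A activation or potentiation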
TMEM16A reconf: TMEM16A chloride channel inhibitors, confirmation, cell-based, re-confirmation; inhibition, % at 10 µM; shares compounds with ANO1 block; HEK293 TMEM16A/YFP-H148Q, iodide quench fluorescence; ionomycin added to raise cell calcium; hit rate 39% among 2,300;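 active = mean duplicate percent inhibition, scaled so buffer wells are 0 and the reference blocker 100, over three buffer SD above buffer mean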
TMEM16A Ca cntr: calcium mobilization in TMEM16A/YFP HEK293 cells, confirmation, counter-screen for TMEM16A inhibitor project; shares compounds with ANO1 block; Fluo4 calcium mobilization; calcium response (% of ionomycin), % at 10 µM; hit rate 2% among 2,300; AID 652231, 2013;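 active = duplicate-averaged calcium signal over 20% of the ionomycin maximum, relative to buffer baseline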;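 note: each well's signal is peak minus trough fluorescence divided by its pre-addition baseline; 0% = buffer wells and 100% = ionomycin wells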
YFP-HEK293 quench: iodide YFP quench changes in parental YFP-HEK293, counter-screen for TMEM16A inhibitor project, cell-based. AID 652233, 2013. shares compounds with ANO1 block. 2,300 tested, under 10 active. YFP ratio F(max-min)/F0 at 10 µM. ionomycin;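 active = yellow fluorescent protein signal ratio exceeding the buffer control mean by over 5 SD of those controls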;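 note: ratio is mean of duplicate wells from kinetic YFP trace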
ClC-1 inh: ClC-1 chloride channel inhibition, selectivity assay for TMEM16A inhibitor project, cell-based, voltage-dependent ClC-1. CHO ClC-1-YFP, iodide influx fluorescence quench; iodide control reads 0, buffer control 100. shares compounds with ANO1 block. 2,300 tested, under 10 active. ratio percent, % at 10 µM;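 active = duplicate-mean ratio percent above the mean of iodide-only control wells, which defines zero, plus 5 of their SD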;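 note: higher percent means stronger block of ClC-1 iodide influx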
* = called active by the depositor; i = inactive; x = no result shown.

SMILES | PP1 counter | PREPL inh | PP5 inh | DNA FID counter | ANO1 block | ANO1 activ | TMEM16A reconf | TMEM16A Ca cntr | YFP-HEK293 quench | ClC-1 inh
Cc1c(NC(=O)CSc2ccc(Cl)cc2)cccc1-c1nc2ncccc2o1 | -1.8 | -35.9 | 3.0 | -20.8 | 25* | i | 19.5%* | i | -0.898 | -10.5
Cc1ccc(S(=O)(=O)NCC(c2ccco2)S(=O)(=O)c2ccccc2)cc1 (stereo not drawn) | -1.9 | 2.3 | 1.4 | x | 25* | i | i | i | -1.26 | -6.5
COc1ccc(-c2cc(-c3ccccc3)nc(=O)[nH]2)cc1 | -2.3 | 3.0 | 1.2 | 5.1 | i | i | x | x | x | x
Cc1cccc(NC(=O)C2C(c3ccccc3)C2(Cl)Cl)c1 (stereo not drawn) | 4.8 | 2.5 | 2.5 | -1.5 | 100* | i | i | i | -0.909 | -10.0
CCN(CC)C(=O)c1sc2nc(-c3cccs3)cc(-c3cccs3)c2c1N | 2.9 | -17.4 | 1.1 | -13.6 | i | i | i | i | -0.605 | 24.0
CCn1cnc2scc(-c3ccccc3)c2c1=O | -1.0 | -6.4 | -0.1 | -3.0 | 100* | i | i | i | -1.13 | -11.5
Cc1ccc(NC(=O)CNc2cccc(S(=O)(=O)N3CCCC3)c2)cc1F | -4.3 | -13.0 | 4.6 | x | 25* | i | 22.5%* | i | -0.88 | -9.5
Cc1nc(SCC(=O)NCC2CCCO2)c2cc(-c3ccccc3)sc2n1 (stereo not drawn) | -0.8 | 15.1 | 4.9 | x | x | i | x | x | x | x
Cc1ccc(NC(=O)c2c(C(F)(F)F)nn(C)c2SCc2cccc(C(F)(F)F)c2)cc1C | -5.0 | 2.8 | 7.8 | -8.0 | 100* | i | i | i | -0.981 | -8.0
CCN(c1ccccc1)S(=O)(=O)c1ccc(Cl)c(C(=O)N(CC2CCCO2)C2CCS(=O)(=O)C2)c1 (stereo not drawn) | 1.2 | 4.6 | -0.7 | -18.4 | i | i | x | x | x | x
COc1cccc(-c2noc(N)c2C#N)c1 | -1.6 | 14.3 | 1.4 | 1.4 | i | i | x | x | x | x
COc1cc(NC(=O)c2cnc(N)o2)cc(C(=O)Nc2cccc(C(F)(F)F)c2)c1 | 3.7 | -4.7 | 5.2 | x | 100* | i | 46.5%* | i | -0.869 | -14.0
CCOC(=O)C1=C(CSc2nc(-c3ccccc3)ccc2C#N)OC(N)=C(C#N)C1c1ccccc1 (stereo not drawn) | 12.9 | -58.4 | 5.8 | -20.6 | i | i | i | i | -1.27 | 0.0
O=C(Nc1ccc(Cl)cc1)[C@@H]1[C@@H]2C(=O)N(c3cccc(F)c3)C(=O)[C@@H]2[C@H]2C=CC=NN21 | 0.6 | 6.0 | -1.9 | -4.0 | i | i | x | x | x | x
CC(/C=C1\SC(=S)N(CC(=O)O)C1=O)=C\c1ccccc1 | 2.5 | -0.5 | -1.0 | -7.6 | i | i | x | x | x | x
COc1ccc(NC(=O)N2CCCC2)cc1OC | -2.7 | 5.4 | -0.8 | 0.2 | 25* | i | i | i | -1.12 | -7.0
C/C(O)=c1/ccc2cccc3nc(C)nc1c23 | 0.7 | 14.4 | 0.8 | -2.9 | i | i | i | 101.5%* | -0.807 | -1.5
COC(=O)CNC(=O)CN1c2cccc3cccc(c23)S1(=O)=O | -0.7 | 6.8 | 2.1 | -2.1 | i | i | x | x | x | x
Cc1ccc(S(=O)(=O)N2CCOCC2)cc1C(=O)OCC(=O)NC1CCCC(C)C1C (stereo not drawn) | -2.6 | 0.2 | -0.2 | x | x | i | x | x | x | x
CCCCCc1cc(O)c2c(C)cc(=O)oc2c1 | -2.1 | -2.4 | -0.7 | 5.6 | 100* | i | 16.5%* | i | -0.971 | -7.5
CCOC(=O)C1=C(C)C(c2cccc(Oc3ccccc3)c2)NC(=S)N1 (stereo not drawn) | 0.9 | -0.6 | 1.2 | -28.6 | i | i | x | x | x | x
CCOC(=O)c1c(NS(=O)(=O)c2ccc(Br)cc2)sc2c1CCC2 | 7.7 | 12.4 | 0.1 | -12.5 | 100* | i | 70.0%* | i | -0.904 | -6.5
O=C(Nc1cc(S(=O)(=O)N2CCCCC2)ccc1O)c1ccccc1NS(=O)(=O)c1ccc(F)c(F)c1 | 16.1* | 4.2 | -5.6 | -29.6 | 25* | i | 50.0%* | i | -0.797 | -10.0
Cc1ccc(Nc2nc(COC(=O)C3CC3)cs2)cc1 | -1.6 | 6.4 | 3.9 | -15.8 | 100* | i | 21.0%* | i | -0.835 | -7.5
O=C(O)Cn1cc(C(=S)N2CCOCC2)c2ccccc21 | -5.1 | 8.9 | 0.6 | 1.2 | 25* | i | i | i | -1.37 | -5.0
NC(=O)CC(NC(=O)c1cccc(Br)c1)c1ccc(N2CCN(c3ccc(F)cc3)CC2)c([N+](=O)[O-])c1 (stereo not drawn) | 2.2 | 10.5 | 1.4 | -5.8 | i | i | x | x | x | x
COc1ccc(C(=O)NCc2nnc(SCC(=O)NCCc3ccccc3)o2)cc1 | 2.0 | 9.9 | -5.2 | -28.5 | i | i | x | x | x | x
COc1ccc(CNCCC(c2ccccc2)c2ccc(OC(C)C)cc2)cc1OC (stereo not drawn) | 5.3 | -11.5 | 1.0 | 18.7 | i | i | x | x | x | x
Cc1ccc(C(=O)O)cc1NCc1ccncc1 | -3.1 | 10.8 | 0.9 | -0.7 | i | i | x | x | x | x
COC(=O)c1cc(COc2ccc3oc(C)c(C(=O)OC)c3c2)c(C)o1 | 0.4 | -5.9 | 1.4 | -3.8 | 100* | i | i | i | -1.22 | -11.0
